# Out of some 48,000 compounds screened, about 13,000 (27%) showed an effect of 50% or more. Some of the results follow.
# Tested on: Wolbachia pipientis
# Test: Anti-Wolbachia Cell-Based Screen
# Type: functional
# Set-up: scale not given: in the data most compounds retested in dose-response had high values
# Settings: 5 µM
row,Structure (SMILES),Percent Effect [%]
1,CNC(=O)C1CN(C(=O)c2cccnc2)CCN(S(C)(=O)=O)C1 (centres undefined),102.1
2,N#Cc1ccc(N2CCCC3(CCC(=O)N3CC3CC3)CC2)nc1.O=C(O)C(F)(F)F (centres undefined),105.4
3,CCC(C)(NCc1nc(C)c(C)o1)c1nccs1 (centres undefined),-14.02
4,COc1c(CNC(c2nccn2C)C(C)C)c(C)nn1C (centres undefined),-4.434
5,Cn1cc(N2C(=O)CC[C@@H]3[C@H]2CCN3C(=O)c2cscn2)cn1.O=C(O)C(F)(F)F,-22.63
6,Cc1cc(C)n(CC2CCCN2Cc2c(C)noc2C)n1 (centres undefined),3.056
7,CC(C)(C)n1ncc2c(=O)n(CC(=O)NCc3ccccc3)cnc21,3.953
8,Cc1ncsc1CN1CC[C@H]2OCC[C@@]2(C(=O)NC(C)C)C1.O=C(O)C(F)(F)F,3.331
9,CC(=O)N1CC2(CCCCN2Cc2ccc(Cl)cc2)Cc2ccccc21 (centres undefined),100.4
10,NC(=O)NCC(=O)N1C[C@H]2CC[C@@H]1CN(Cc1ccccc1)C2,-2.465
11,Cc1cnn(C2CCCN(C(=O)Cc3c(C)nn(C)c3C)C2)c1 (centres undefined),112.6
12,CN(C)c1ccc(-c2ccnc3c2ccn3C)nn1,-43.13
13,O=c1[nH]c(N2CCCCC2)nc2nccc(-c3ccc4c(c3)OCO4)c12,81.44
14,Cc1[nH]ncc1CCCNC(=O)Nc1ccc2c(c1)OC1(CCCC1)O2,-12.99
15,Cc1occc1C(=O)N1C[C@@H]2OCCN(c3ncccn3)[C@@H]2C1.O=C(O)C(F)(F)F,117.5
16,Cn1cccc1C1CCCN1C(=O)NCCCn1cccn1 (centres undefined),-1.835
17,COCC(O)CNC(=O)c1coc(COc2ccc3sc(C)nc3c2)n1 (centres undefined),-2.868
18,CCN(C(=O)CNC1CCc2ncnn2C1)C1=CCCCC1 (centres undefined),-6.833
19,CCC(C)C(=O)NS(=O)(=O)c1ccc(C#N)cc1C(F)(F)F (centres undefined),121.4
20,Cc1cnc(C)c(N2CCC(c3nccn3Cc3cscn3)CC2)n1,32.35

row,Structure (SMILES),Percent Effect [%]
1,Cc1cc(C2CCCN2C(=O)CN(C)Cc2ccccc2)no1 (centres undefined),-3.366
2,Cc1cnccc1CN1C[C@@H](O)[C@H](Oc2ccccc2)C1,-5.554
3,CCC(CCO)NS(=O)(=O)c1ccc(Br)cn1 (centres undefined),-13.92
4,CC(C)CN1CC(c2nc(C3CC3)n[nH]2)CC1=O (centres undefined),4.423
5,Cc1ccc(C(=O)N2CC(C)(C)[C@@](C)(O)C2)cc1N1CCNC1=O,-5.477
6,COc1ccc(OC2CCN(C(=O)[C@@H](N)Cc3c[nH]cn3)CC2)cc1,108.9
7,CSc1ccsc1C(=O)NS(=O)(=O)c1cccc(C#N)c1,-50.61
8,CCc1nc(N2CCN(Cc3ncccc3C)CC2)c2cnn(C)c2n1,1.339
9,NC1(c2nc(-c3ccccc3)cc(=O)[nH]2)CCCC1,-3.244
10,CC(C)(O)CN1CCN(C(=O)c2cccnc2O)CC1,-5.606
11,CCN(CC)Cc1cn2c(n1)CN(Cc1c(C)noc1C)CC2.O=C(O)C(F)(F)F.O=C(O)C(F)(F)F,104
12,Cc1noc(CN2CCOC(CN(C)C)C2)n1 (centres undefined),4.204
13,O=C(NC1CCC1)[C@@H]1CCO[C@@H]2CCN(C3CCCC3)C[C@@H]21.O=C(O)C(F)(F)F,-2.811
14,CC(=O)NCCNC(=O)Nc1cccc(Cl)c1SC(F)F,-0.5749
15,Cc1nn(-c2ccccc2Cl)c(C)c1CCC(=O)O,123.4
16,CCc1ccc(CN(C)C(=O)C2CC(=O)N(c3cccc(O)c3)C2)nc1 (centres undefined),-3.145
17,CCOc1ncnc2c1CCN(c1cc(C(F)(F)F)ncn1)CC2,1.194
18,CCc1cc(O)nc(C2CCCN2C(=O)c2cc(CC)on2)n1 (centres undefined),115.4
19,CCN(C)c1ccc(C(=O)N(CCOC)Cc2ccccn2)cc1,-4.982
20,CC(=O)NCC(=O)N1Cc2nc(COCc3csc(C)n3)oc2C1,5.619

row,Structure (SMILES),Percent Effect [%]
1,CNC(=O)[C@@H]1CC[C@@H]2[C@@H](CCN2C(=O)N(C)C)O1,-10.15
2,N#Cc1cccc(CN2C[C@@H](NC(=O)C3CC3)[C@H]3OCCC[C@H]32)c1,101.9
3,Cc1ccsc1-c1nccn1CCN1CCCOC1=O,94.33
4,CC(=O)Nc1nc(C(=O)NCCOc2ccc(C)cc2)cs1,-6.104
5,O=C(CCCc1ccccn1)N1CCC(Nc2cccnn2)CC1,-8.554
6,CN(Cc1ccccc1)CC(O)Cn1cnc2ccccc2c1=O (centres undefined),5.606
7,O=C(CNc1ccc(OCC2CCOCC2)cc1)NCc1ccco1,93.4
8,O=C(Nc1cccc(F)c1)N1CCN(Cc2noc(C3CC3)n2)CC1,-10.54
9,O=C1O[C@@H]2CN(Cc3ccccc3)C[C@@H]2N1CCCN1CCOCC1,-2.411
10,Cc1nc(C)n(C2CCCN(C(=O)c3cn4cccnc4n3)C2)n1 (centres undefined),114.3
11,O=C(c1ccsc1)N1C[C@@H]2CCN(C(=O)c3cccc(F)c3)[C@@H]2C1,-29.62
12,CCNc1ncc(C(=O)NCCc2ccc(C)c(C)c2)cn1,-6.077
13,CN1CCOC(CN(C(=O)CCc2cnn(C)c2)c2nccs2)C1 (centres undefined),107
14,Cn1cc(CN2CCc3ccc(=O)n(CC4CC4)c3CC2)cn1,115.2
15,CC(C)Cc1cc(CNC(=O)C2CCCN(Cc3ccco3)C2)no1 (centres undefined),-2.049
16,Cc1ccnc(CC(C)N(C)c2cc(CN)nc(C)n2)c1 (centres undefined),-4.516
17,Cn1cncc1C(=O)N1CCCC(c2ccn[nH]2)C1 (centres undefined),108.7
18,CN(C)C(=O)CN1C[C@H]2CCN(C(=O)c3ccccc3)CC[C@H]2S1(=O)=O,-0.2408
19,Cc1ccc(S(=O)(=O)NCc2[nH]ncc2Br)cc1F,-12.16
